Laboratory results reported in PubChem BioAssay (NCI).
Where “and” joins values, the source holds several entries; their conditions need not be identical. Equal values may be shown once. About 83,000 compounds went through this panel and 20% of them were active in at least one assay; those are over-represented in the sample as a whole.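 Percent growth is the endpoint: 0 to 100 indicates growth inhibition (40 means 60% inhibition), 0 means no net growth, and negative values indicate cell death.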 Calls of active or inactive are those of the source. How the source made its calls: active means growth percent below 10; inactive means the rest.

Tests used:
Assay in all cases: NCI-60 one-dose screen, 48 h (100 = growth as untreated, 0 = no growth, -100 = all killed)
SK-MEL-2 melanoma = conditions: 10 µM unless noted
EKVX NSCLC = system: EKVX NSCLC
UO-31 renal = system: UO-31 renal
TK-10 renal = system: TK-10 renal
ACHN renal = system: ACHN renal
CAKI-1 renal = system: CAKI-1 renal
A498 renal = system: A498 renal
CCRF-CEM leukemia = system: CCRF-CEM leukemia
MOLT-4 leukemia = system: MOLT-4 leukemia
SR leukemia = system: SR leukemia
RPMI-8226 leukemia = conditions: 10 µM unless noted
OVCAR-8 ovarian = system: OVCAR-8 ovarian
OVCAR-5 ovarian = system: OVCAR-5 ovarian
OVCAR-4 ovarian = system: OVCAR-4 ovarian
IGROV1 ovarian = system: IGROV1 ovarian
OVCAR-3 ovarian = system: OVCAR-3 ovarian
HS 578T breast = system: HS 578T breast
NCI/ADR-RES ovarian = system: NCI/ADR-RES ovarian
SK-OV-3 ovarian = conditions: 10 µM unless noted
SN12C renal = system: SN12C renal

Measured: growth

O=C(NNc1ccccc1)C1CCCN1 (centres undefined)
inactive: SK-MEL-2 melanoma 87.5% | EKVX NSCLC; 10 µM unless noted 69.4% | UO-31 renal; 10 µM unless noted 33% | TK-10 renal; 10 µM unless noted 84.6% | ACHN renal; 10 µM unless noted 20% | CAKI-1 renal; 10 µM unless noted 13.5% | A498 renal; 10 µM unless noted 103% | CCRF-CEM leukemia; 10 µM unless noted 46.7% | MOLT-4 leukemia; 10 µM unless noted 44.3% | SR leukemia; 10 µM unless noted 105% | RPMI-8226 leukemia 78.7% | OVCAR-8 ovarian; 10 µM unless noted 86.7% | OVCAR-5 ovarian; 10 µM unless noted 69.7% | OVCAR-4 ovarian; 10 µM unless noted 64.5% | IGROV1 ovarian; 10 µM unless noted 75.1% | OVCAR-3 ovarian; 10 µM unless noted 88.8% | HS 578T breast; 10 µM unless noted 93% | NCI/ADR-RES ovarian; 10 µM unless noted 84.1%

Cn1cc(-c2nonc2-c2cn(C)c3ccc(Br)cc23)c2ccccc21
inactive: SK-MEL-2 melanoma 33.5% | EKVX NSCLC; 10 µM unless noted 48.6% | UO-31 renal; 10 µM unless noted 32.3% | TK-10 renal; 10 µM unless noted 60.7% | ACHN renal; 10 µM unless noted 33.5% | CAKI-1 renal; 10 µM unless noted 25.8% | CCRF-CEM leukemia; 10 µM unless noted 15.5% | MOLT-4 leukemia; 10 µM unless noted 27.2% | SR leukemia; 10 µM unless noted 11.1% | RPMI-8226 leukemia 29.6% | OVCAR-8 ovarian; 10 µM unless noted 36.8% | OVCAR-5 ovarian; 10 µM unless noted 58.1% | OVCAR-4 ovarian; 10 µM unless noted 55.5% | SK-OV-3 ovarian 37.9% | IGROV1 ovarian; 10 µM unless noted 45.6% | NCI/ADR-RES ovarian; 10 µM unless noted 21%
active: A498 renal; 10 µM unless noted -5.37% | OVCAR-3 ovarian; 10 µM unless noted 3.66% | HS 578T breast; 10 µM unless noted -1.89%

O=C1/C(=C/c2cn(-c3ccccc3)nc2-c2ccccc2)SC(=S)N1c1ccc(Cl)cc1
inactive: EKVX NSCLC; 10 µM unless noted 81.9% | SN12C renal; 10 µM unless noted 69.2% | UO-31 renal; 10 µM unless noted 65.7% | TK-10 renal; 10 µM unless noted 91.8% | ACHN renal; 10 µM unless noted 81.9% | CAKI-1 renal; 10 µM unless noted 75.2% | A498 renal; 10 µM unless noted 67% | CCRF-CEM leukemia; 10 µM unless noted 54% | MOLT-4 leukemia; 10 µM unless noted 74.7% | SR leukemia; 10 µM unless noted 39.5% | OVCAR-8 ovarian; 10 µM unless noted 64.5% | OVCAR-5 ovarian; 10 µM unless noted 93.4% | OVCAR-4 ovarian; 10 µM unless noted 80.3% | SK-OV-3 ovarian 104% | IGROV1 ovarian; 10 µM unless noted 69.1% | OVCAR-3 ovarian; 10 µM unless noted 83.4% | HS 578T breast; 10 µM unless noted 83.7% | NCI/ADR-RES ovarian; 10 µM unless noted 85.7%

CN(C)CCNc1ncc(F)c(-c2cnc3cc(-c4cnn(C)c4)ccn23)n1
active: MOLT-4 leukemia; 30 µM 1.39% | SR leukemia; 30 µM 5.34%
inactive: EKVX NSCLC; 0.005 µM 97% | EKVX NSCLC; 30 µM 70.1% | SN12C renal; 0.005 µM 98.4% | SN12C renal; 30 µM 30.7% | UO-31 renal; 0.005 µM 94% | UO-31 renal; 30 µM 17.1% | TK-10 renal; 0.005 µM 105% | TK-10 renal; 30 µM 56.4% | ACHN renal; 0.005 µM 96.7% | ACHN renal; 30 µM 15.5% | CAKI-1 renal; 0.005 µM 99.5% | CAKI-1 renal; 30 µM 15.5% | A498 renal; 0.005 µM 99% | A498 renal; 30 µM 41.9% | CCRF-CEM leukemia; 0.005 µM 101% | CCRF-CEM leukemia; 30 µM 14.1% | MOLT-4 leukemia; 0.005 µM 104% | SR leukemia; 0.005 µM 99.9% | RPMI-8226 leukemia 98.3% [0.005 µM] | OVCAR-8 ovarian; 0.005 µM 99.9% | OVCAR-8 ovarian; 30 µM 54.3% | OVCAR-5 ovarian; 0.005 µM 99.7% | OVCAR-5 ovarian; 30 µM 64.5% | OVCAR-4 ovarian; 0.005 µM 105% | OVCAR-4 ovarian; 30 µM 38.6% | SK-OV-3 ovarian 21% [30 µM] | IGROV1 ovarian; 0.005 µM 108% | IGROV1 ovarian; 30 µM 22.6% | OVCAR-3 ovarian; 0.005 µM 109% | OVCAR-3 ovarian; 30 µM 75.3% | HS 578T breast; 0.005 µM 101% | HS 578T breast; 30 µM 60% | NCI/ADR-RES ovarian; 0.005 µM 101% | NCI/ADR-RES ovarian; 30 µM 62.3%

Cc1nc(-n2[nH]c(=O)ccc2=O)sc1N=Nc1ccccc1
inactive: EKVX NSCLC; 10 µM unless noted 96.5% | SN12C renal; 10 µM unless noted 97.7% | UO-31 renal; 10 µM unless noted 84.1% | TK-10 renal; 10 µM unless noted 121% | ACHN renal; 10 µM unless noted 99.5% | CAKI-1 renal; 10 µM unless noted 91.5% | A498 renal; 10 µM unless noted 105% | CCRF-CEM leukemia; 10 µM unless noted 100% | MOLT-4 leukemia; 10 µM unless noted 99.4% | SR leukemia; 10 µM unless noted 105% | RPMI-8226 leukemia 100% | OVCAR-8 ovarian; 10 µM unless noted 103% | OVCAR-5 ovarian; 10 µM unless noted 100% | OVCAR-4 ovarian; 10 µM unless noted 104% | SK-OV-3 ovarian 103% | IGROV1 ovarian; 10 µM unless noted 95.5% | OVCAR-3 ovarian; 10 µM unless noted 114% | HS 578T breast; 10 µM unless noted 95.5% | NCI/ADR-RES ovarian; 10 µM unless noted 108%

Cc1nc(Nc2ncc(C(=O)Nc3c(C)cccc3Cl)s2)cc(N2CCN(CCO)CC2)n1
24.2% (inactive) and -24.8% (active): OVCAR-8 ovarian; 10 µM unless noted
active: UO-31 renal; 10 µM unless noted -0.429% and -14.3% | TK-10 renal; 10 µM unless noted -7.96% and -61.7% | ACHN renal; 10 µM unless noted 1.96% and -15.4% | CAKI-1 renal; 10 µM unless noted -44.3% and -28.7% | A498 renal; 10 µM unless noted -24.2% and -40.1% | SK-OV-3 ovarian -7.55% and -25.8% | IGROV1 ovarian; 10 µM unless noted -16.4% and -37% | HS 578T breast; 10 µM unless noted -8.57%
inactive: EKVX NSCLC; 10 µM unless noted 41.5% and 33.2% | SN12C renal; 10 µM unless noted 24% and 18.3% | CCRF-CEM leukemia; 10 µM unless noted 77.3% and 41.6% | MOLT-4 leukemia; 10 µM unless noted 66.1% and 29.6% | SR leukemia; 10 µM unless noted 40.4% and 14.7% | RPMI-8226 leukemia 92.8% and 61.1% | OVCAR-5 ovarian; 10 µM unless noted 23.7% and 10.2% | OVCAR-4 ovarian; 10 µM unless noted 52.8% and 44.8% | OVCAR-3 ovarian; 10 µM unless noted 37.3% and 20.4% | NCI/ADR-RES ovarian; 10 µM unless noted 45.8% and 23.7%
